Measurements reported in PubChem BioAssay (NCI).
The panel holds about 83,000 compounds, 20% with a hit somewhere; the sample as a whole holds those more often.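 The endpoint reported here, percent growth, reads 100 for growth as untreated, 0 for no net growth and -100 for all cells dead.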 Calls of active or inactive are those of the source. The calls were made as follows: active = growth percent below 10; inactive = the rest.

Tested on: OVCAR-8 ovarian
Assay: NCI-60 one-dose screen, 48 h (100 = growth as untreated, 0 = no growth, -100 = all killed)
Conditions: 10 µM unless noted

SMILES	growth
C=C(C)[C@@H]1CC[C@]2(COC(=O)c3cccnc3)CC[C@]3(C)[C@H](CC[C@@H]4[C@@]5(C)CCCN(C(=O)c6cccnc6)C(C)(C)[C@@H]5CC[C@]43C)[C@@H]12	26.9% (inactive)
C=C1C(=O)O[C@H]2[C@H]1CC/C(CNC(=O)/C=C/c1cc(OC)c(OC)c(OC)c1)=C\CC[C@@]1(C)O[C@@H]21	5.04% (active)
O=S(=O)(c1ccc(NCSc2nc3ccccc3s2)cc1)c1ccc(NCSc2nc3ccccc3s2)cc1	96.8% (inactive)
COc1ccc(S(=O)(=O)Oc2ccc(-c3sc4cc(OS(=O)(=O)c5ccc(OC)cc5)ccc4c3C(=O)c3ccc(OCCN4CCCCC4)cc3)cc2)cc1	108% (inactive)
Nc1nc(N)c2c(n1)NC(c1cccc(Nc3ccnc4cc(C(F)(F)F)ccc34)c1)CC(c1ccc(Cl)cc1)=N2 (stereo unspecified)	62.4% (inactive)
COC(=O)[C@H]1Cc2c([nH]c3ccccc23)[C@H](c2ccc3c(c2)OCO3)N1	103% (inactive)
[2H]C([2H])([2H])Oc1c(F)cccc1/C=C/C(=O)/C=C(O)/C=C/c1cccc(F)c1OC([2H])([2H])[2H]	87% (inactive)
C=C(C)[C@@H]1CCC[C@]2(C(=O)OC)CC[C@]3(C)[C@@H](CC[C@@H]4[C@@]5(C)CCCNC(C)(C)[C@@H]5CC[C@]43C)[C@@H]12	89.6% (inactive)
O=C(Nc1ncc(Cc2ccccc2)s1)c1ccc2c(c1)OCCO2	19% (inactive)
COc1ccc(-c2cc(-c3ccc(Nc4nc(Nc5ccc(Cl)cc5)nc(Nc5ccc(Cl)cc5)n4)cc3)no2)cc1	85.7% (inactive)
CNC(=O)c1cc(Oc2ccc3nc(NC(=O)NC(C)C)sc3c2)ccn1	88.4% (inactive)
O=C1NCCS(=O)(=O)/C1=C\C=C\c1cccc(C(F)(F)F)c1	20.4% (inactive)
NCCNc1ccc([N+](=O)[O-])cc1	113% (inactive)
Clc1ccc2c(NCCCn3cnc4c(N5CCCC5)nc(Cl)nc43)ccnc2c1	103% (inactive)
O=C(/C=C/c1ccc(Cl)cc1)c1ccc(Nc2ccnc3cc(Cl)ccc23)cc1	85.2% (inactive)
Oc1c(Cl)cc(Cl)c2ccc(CN3CCNCC3)nc12	27.5% (inactive)
O=C1c2ccccc2C(=O)c2cc(Cn3c[n+](Cc4ccc5ccccc5c4)c4ccccc43)ccc21	41.4% (inactive)
CC(C)(C#N)c1cc(C(=O)Nc2cc(Nc3ncccc3-c3ncnc4nc[nH]c34)ccc2F)cc(C(F)(F)F)c1	49.5% (inactive)

SMILES	growth
CC(C)n1cc(C2=C(c3cccc4ccccc34)C(=O)NC2=O)c2cc(Br)ccc21	72.7% (inactive)
O=CN1N=C(c2cccc(Nc3ccncc3)c2)CC1c1ccc2c(c1)OCO2 (stereo unspecified)	91.3% (inactive)
CC(=O)Cc1nsc(NC(=O)c2cc(-c3cc(Cl)ccc3Cl)oc2C)n1	102% (inactive)
O=C(O)COc1ccc(F)cc1	102% (inactive)
CC(Cc1cccc2ccccc12)C(N)=O (stereo unspecified)	108% (inactive)
NC(=N\N=C/c1ccc(Cl)cc1Cl)/C(N)=N\N=C/c1ccc(Cl)cc1Cl	76.6% (inactive)
CCOC(=O)CC1C(CNC(=O)NC)OC(n2cnc3c(NC(=O)Nc4ccccc4)ncnc32)C1O[Si](C)(C)C(C)(C)C (stereo unspecified)	65.4% (inactive)
CCc1ccc(Cc2cnc(NC(=O)c3cc(C)oc3C)s2)cc1	52.9% (inactive)
CNc1nc2ncc(-c3c(C)noc3C)cc2n1Cc1ccccc1	55.9% (inactive)
CCCCC1=C(Br)C(=O)c2ncccc2C1=O	95.4% (inactive)
Cc1ccc2nc(/C=C/c3ccc(N(C)C)cc3)cc(C)c2c1	41.4% (inactive)
CCN(CC)c1ccc(/C=N/NC(=O)c2ccccc2Nc2ccnc(C(F)(F)F)c2)c(O)c1	35.1% (inactive)
COc1cc2ncnc(Nc3ccc(S(=O)(=O)Nc4cc(C)on4)cc3)c2cc1OCCCN1CCOCC1	98.2% (inactive)
COc1ccc(-c2cc(-c3ccc(N(C)C)cc3)nc(NC(=O)c3cccnc3)n2)cc1	99.3% (inactive)
CC(=O)/C(Br)=C/c1ccc(Br)o1	79% (inactive)
N#CC1=C(N)Oc2c(ccc3cccnc23)C1c1ccccc1 (stereo unspecified)	45.2% (inactive)
CCCS(=O)(=O)Nc1cccc(Nc2ncnc3cc(NC(=O)CCl)ccc23)c1Cl	0.271% (active)
COC(=O)c1nc(-c2ccc(C)cc2)oc1N1CCOCC1	107% (inactive)
